# Data: PubChem BioAssay AID1159580 (chemical genetic matrix, 2015)
# Screen size: about 5,500 compounds; about 2,000 (36%) were called active. Roughly 18% stayed inconclusive and do not appear here. This is one part of the list. A number with no mark means an inactive call. Rule as the data show it: active = normalized growth mostly below about 0.91 (no sharp cut-off); inconclusive = no clear call, values can overlap the other calls; inactive = mostly above about 0.92.
# Assay: chemical genetic growth profiling, strain panel (AID 1159580);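 also: tested at 20 µM; growth read once vehicle control cultures reached saturation at 30 °C; 1 = growth at the plate median or of vehicle wells; lower values mean less growth of the strain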
# Conditions: S. cerevisiae deletion strains, growth OD
smiles,measurement,setting,value
NC(N)=Nc1nc(-c2cc(Cl)sc2Cl)cs1,normalized growth,"locus YAR019C, strain CDC15, active compounds read low",0.994
same,normalized growth,"locus YBL105C, strain PKC1, active compounds read low",0.998
same,normalized growth,"locus YBR135W, strain CKS1, active compounds read low",0.987
same,normalized growth,"locus YBR136W, strain MEC1, active compounds read low",0.99
same,normalized growth,"locus YBR160W, strain CDC28, active compounds read low",0.99
same,normalized growth,"locus YDL017W, strain CDC7, active compounds read low",0.993
same,normalized growth,"locus YDL028C, strain MPS1, active compounds read low",0.985
same,normalized growth,"locus YDL101C, strain DUN1, active compounds read low",0.966
same,normalized growth,"locus YDL108W, strain KIN28, active compounds read low",0.988
same,normalized growth,"locus YDL132W, strain cdc53, active compounds read low",0.979
same,normalized growth,"locus YDL214C, strain PRR2, active compounds read low",0.934
same,normalized growth,"locus YDR052C, strain DBF4, active compounds read low",0.99
same,normalized growth,"locus YDR054C, strain cdc34, active compounds read low",0.973
same,normalized growth,"locus YDR226W, strain ADK1, active compounds read low",0.974
same,normalized growth,"locus YDR477W, strain SNF1, active compounds read low",0.944
same,normalized growth,"locus YER123W, strain YCK3, active compounds read low",0.862
same,normalized growth,"locus YER133W, strain GLC7, active compounds read low",0.905
same,normalized growth,"locus YFL009W, strain cdc4, active compounds read low",0.983
same,normalized growth,"locus YFL029C, strain CAK1, active compounds read low",0.988
same,normalized growth,"locus YFR003C, strain YPI1, active compounds read low",0.986
same,normalized growth,"locus YFR019W, strain FAB1, active compounds read low",0.947
same,normalized growth,"locus YFR028C, strain CDC14, active compounds read low",0.982
same,normalized growth,"locus YGR040W, strain KSS1, active compounds read low",0.942
same,normalized growth,"locus YGR052W, strain FMP48, active compounds read low",0.935
same,normalized growth,"locus YGR092W, strain DBF2, active compounds read low",0.945
same,normalized growth,"locus YHR030C, strain SLT2, active compounds read low",0.821 (active)
same,normalized growth,"locus YHR079C, strain IRE1, active compounds read low",0.897
same,normalized growth,"locus YHR082C, strain KSP1, active compounds read low",1
same,normalized growth,"locus YHR205W, strain SCH9, active compounds read low",0.904
same,normalized growth,"locus YIL147C, strain SLN1, active compounds read low",0.987
same,normalized growth,"locus YJL095W, strain BCK1, active compounds read low",0.826
same,normalized growth,"locus YJL128C, strain PBS2, active compounds read low",0.922
same,normalized growth,"locus YJL157C, strain FAR1, active compounds read low",0.932
same,normalized growth,"locus YJR016C, strain ILV3, active compounds read low",0.997
same,normalized growth,"locus YJR066W, strain TOR1 (second series), active compounds read low",0.886
same,normalized growth,"locus YJR066W, strain TOR1, active compounds read low",0.997
same,normalized growth,"locus YKL048C, strain ELM1, active compounds read low",0.947
same,normalized growth,"locus YKL067W, strain YNK1, active compounds read low",0.932
same,normalized growth,"locus YKL101W, strain HSL1, active compounds read low",0.93
same,normalized growth,"locus YKL193C, strain SDS22, active compounds read low",0.985
same,normalized growth,"locus YKL203C, strain TOR2, active compounds read low",0.988
same,normalized growth,"locus YLR113W, strain HOG1, active compounds read low",0.757 (active)
same,normalized growth,"locus YLR133W, strain CKI1, active compounds read low",0.958
same,normalized growth,"locus YLR403W, strain SFP1, active compounds read low",0.962
same,normalized growth,"locus YML070W, strain DAK1, active compounds read low",0.901
same,normalized growth,"locus YMR001C, strain CDC5, active compounds read low",0.993
same,normalized growth,"locus YMR205C, strain PFK2 (second series), active compounds read low",0.948
same,normalized growth,"locus YMR277W, strain FCP1, active compounds read low",0.985
same,normalized growth,"locus YNL006W, strain LST8, active compounds read low",0.984
same,normalized growth,"locus YNL020C, strain ARK1, active compounds read low",0.96
same,normalized growth,"locus YNL161W, strain CBK1, active compounds read low",0.989
same,normalized growth,"locus YNL183C, strain NPR1, active compounds read low",0.988
same,normalized growth,"locus YNL207W, strain RIO2, active compounds read low",0.989
same,normalized growth,"locus YNL222W, strain SSU72, active compounds read low",0.99
same,normalized growth,"locus YNL307C, strain MCK1 (second series), active compounds read low",0.927
same,normalized growth,"locus YOL078W, strain AVO1, active compounds read low",0.986
same,normalized growth,"locus YOL136C, strain PFK27, active compounds read low",0.91
same,normalized growth,"locus YOR061W, strain CKA2, active compounds read low",0.983
same,normalized growth,"locus YOR119C, strain RIO1, active compounds read low",0.981
same,normalized growth,"locus YOR231W, strain MKK1, active compounds read low",0.935
same,normalized growth,"locus YOR329C, strain SCD5, active compounds read low",0.995
same,normalized growth,"locus YPL031C, strain PHO85, active compounds read low",0.93
same,normalized growth,"locus YPL153C, strain RAD53, active compounds read low",0.921
same,normalized growth,"locus YPL204W, strain HRR25, active compounds read low",0.921
same,normalized growth,"locus YPL209C, strain IPL1, active compounds read low",0.99
same,normalized growth,"locus YPL256C, strain CLN2, active compounds read low",0.89
same,normalized growth,"locus YPR025C, strain CCL1, active compounds read low",0.992
same,normalized growth,"locus YPR106W, strain ISR1, active compounds read low",0.985
same,normalized growth,"locus YPR111W, strain DBF20, active compounds read low",0.974
same,normalized growth,"strain NNK1, active compounds read low",0.971
same,normalized growth,"strain TSCII, active compounds read low",0.985
